Assay results as given in PubChem BioAssay (NCI).
The panel holds about 79,000 compounds, 15% with a hit somewhere; the sample as a whole holds those more often. The source made the active and inactive calls. Cut-off read from the data, not from the text of the source: active = growth inhibition above about 70%; inactive = the rest.

Columns and labels:
[1] = NCI Yeast Anticancer Drug Screen. Data for the mec2-1 strain (AID 157); settings: S. cerevisiae mec2-1 strain, stronger effect = higher value
Outline: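 mec2-1 yeast strain, carrying an alteration in DNA damage repair or cell cycle control, was exposed to compounds; growth inhibition was measured relative to vehicle-treated controls.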

[2] = NCI Yeast Anticancer Drug Screen. Data for the rad14 strain (AID 159);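 note: 0% = growth of vehicle-treated control cultures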; settings: S. cerevisiae rad14 strain growth inhibition, stronger effect = higher value
Outline: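 Inhibition of growth is reported for a repair-deficient yeast mutant following compound treatment, calculated relative to cultures that received vehicle.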

[3] = NCI Yeast Anticancer Drug Screen. Data for the sgs1 mgt1 strain (AID 161);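 note: 0% = growth of cultures given vehicle only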; settings: S. cerevisiae sgs1 mgt1 strain, stronger effect = higher value
Outline: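 Growth of a repair-deficient yeast mutant was monitored after compound treatment and expressed as inhibition relative to vehicle-treated cultures.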

[4] = NCI Yeast Anticancer Drug Screen. Data for the CLN2oe strain (AID 163);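 note: 0% = growth of vehicle-only control cultures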; settings: S. cerevisiae CLN2oe strain, stronger effect = higher value
Outline: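 Yeast cells carrying a defined cell-cycle control alteration were exposed to test compounds. Growth inhibition was scored against vehicle-treated control cultures.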

[5] = NCI Yeast Anticancer Drug Screen. Data for the cln2 rad14 strain (AID 165);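 note: 0% = growth equal to vehicle treated cultures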; settings: S. cerevisiae cln2 rad14 strain, stronger effect = higher value
Outline: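 Yeast carrying cln2 and rad14 alterations (cell cycle control and DNA damage repair) were exposed to compounds. Growth inhibition was measured against vehicle-treated controls.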

[6] = NCI Yeast Anticancer Drug Screen. Data for the bub3 strain (AID 167); settings: S. cerevisiae bub3 mutant strain, stronger effect = higher value
Outline: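 Mutant yeast screening strain plus compound; vehicle-treated cultures serve as the 0% inhibition reference.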

[7] = NCI Yeast Anticancer Drug Screen. Data for the wt2 strain (AID 169); settings: S. cerevisiae wt2 strain growth inhibition, stronger effect = higher value
Outline: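 Yeast cells were exposed to test compounds, and growth inhibition was measured relative to vehicle-treated controls.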

[8] = NCI Yeast Anticancer Drug Screen. Data for the mlh1 strain (AID 171);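 note: 0% = growth of vehicle-treated control cultures of the same strain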; settings: S. cerevisiae mlh1 strain growth inhibition, stronger effect = higher value
Outline: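 Yeast carrying a defined genetic alteration in DNA damage repair or cell cycle control were exposed to test compounds. Growth inhibition was measured relative to vehicle-treated controls.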

[9] = NCI Yeast Anticancer Drug Screen. Data for the sgs1 strain (AID 173);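 note: 0% = growth of vehicle-only control cultures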; settings: S. cerevisiae sgs1 mutant, stronger effect = higher value
Outline: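 Yeast mutant strains carrying defined defects in DNA damage repair or cell cycle control were exposed to test compounds. Growth inhibition was scored against vehicle-treated controls.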

[10] = NCI Yeast Anticancer Drug Screen. Data for the mlh1 rad18 strain (AID 175); settings: S. cerevisiae mlh1 rad18 strain growth inhibition, stronger effect = higher value
Outline: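 Growth inhibition of the yeast strain was measured after compound exposure and expressed relative to vehicle-treated controls. The strain carries defined defects in DNA damage repair.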

[11] = NCI Yeast Anticancer Drug Screen. Data for the rad18 strain (AID 177); settings: S. cerevisiae rad18 mutant growth inhibition, stronger effect = higher value
Outline: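 Yeast carrying a defined DNA damage repair alteration were exposed to compounds. Growth inhibition was expressed relative to vehicle-treated controls.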

[12] = NCI Yeast Anticancer Drug Screen. Data for the wt1 strain (AID 149);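 note: 0% = growth of vehicle-treated wt1 cultures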; settings: S. cerevisiae wt1 strain (SPY 50644) growth inhibition, stronger effect = higher value
Outline: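 Each compound is tested on wt1 yeast and the loss of growth versus vehicle gives the inhibition value.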

[13] = NCI Yeast Anticancer Drug Screen. Data for the rad50EPP+ strain (AID 151);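 note: 0% = growth of vehicle-treated control cultures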; settings: S. cerevisiae rad50 mutant strain, stronger effect = higher value
Outline: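 Yeast strain carrying rad50 alteration (rad50EPP+) exposed to compounds; growth inhibition measured relative to vehicle-treated controls.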

[14] = NCI Yeast Anticancer Drug Screen. Data for the mgt1 strain (AID 153); settings: S. cerevisiae mgt1 mutant growth inhibition, stronger effect = higher value
Outline: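 Yeast mgt1 strain (DNA repair/cell-cycle alteration panel) exposed to compounds; growth inhibition measured relative to vehicle-treated controls.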

[15] = NCI Yeast Anticancer Drug Screen. Data for the rad50 strain (AID 155);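 note: 0% = growth of vehicle-only cultures of the same strain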; settings: S. cerevisiae rad50 strain growth inhibition, stronger effect = higher value
Outline: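 Vehicle-treated cultures provide the reference for the growth inhibition reported for compound-exposed, repair-deficient yeast.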

[16] = NCI Yeast Anticancer Drug Screen. Data for the rad52 strain (AID 147);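 note: 0% = growth of vehicle-treated control cultures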; settings: S. cerevisiae rad52 mutant growth inhibition, stronger effect = higher value
Outline: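 Yeast strain carrying a DNA damage repair alteration was exposed to test compounds. Growth inhibition was measured relative to vehicle-treated controls.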

[17] = at 5.0 µM (retest, dose inferred, filed as 0.5)
[18] = at 50.0 µM (retest, dose inferred, filed as 5.0)

Measured: growth inhibition

c1cncc(C(Nc2cccc3cccnc23)Nc2cccc3cccnc23)c1
inactive: [1]; at 100.0 µM 15% | [2]; at 1.2 µM 0% | [2]; at 3.7 µM 9% | [2]; at 11.0 µM 15% | [2]; at 33.0 µM 25% | [2]; at 100.0 µM 47% | [3]; [17] 28% | [3]; [18] 53% | [3]; at 50.0 µM 54.4% | [4]; at 1.2 µM 6% | [4]; at 3.7 µM 3% | [4]; at 11.0 µM 3% | [4]; at 33.0 µM 3% | [4]; at 100.0 µM 2% | [5]; [17] 1% | [5]; [18] 6% | [5]; at 50.0 µM 27.9% | [6]; at 1.2 µM 1% | [6]; at 3.7 µM 4% | [6]; [17] -10% | [6]; at 11.0 µM -7% | [6]; at 33.0 µM -11% | [6]; [18] -12% | [6]; at 50.0 µM -13.8% | [6]; at 100.0 µM -8% | [7]; at 1.2 µM 0% | [7]; at 3.7 µM 9% | [7]; at 11.0 µM 0% | [7]; at 33.0 µM 2% | [7]; at 100.0 µM -1% | [8]; at 1.2 µM 3% | [8]; at 3.7 µM 1% | [8]; at 11.0 µM 1% | [8]; at 33.0 µM 4% | [8]; at 100.0 µM 2% | [9]; at 1.2 µM 11% | [9]; at 3.7 µM 39% | [9]; at 11.0 µM 59% | [9]; at 33.0 µM 64% | [9]; at 100.0 µM 62% | [10]; [17] 25% | [10]; [18] 40% | [11]; at 1.2 µM 36%
active: [10]; at 50.0 µM 77.2% | [11]; at 3.7 µM 89% | [11]; at 11.0 µM 92% | [11]; at 33.0 µM 94% | [11]; at 100.0 µM 94%

CC(C)(C(=O)NN)c1ccccc1
active: [12]; at 100.0 µM 78% | [13]; at 100.0 µM 85% | [14]; at 100.0 µM 90% | [15]; [18] 99% | [15]; at 100.0 µM 82% | [1]; [18] 95% | [1]; at 100.0 µM 83% | [3]; [18] 98% | [4]; at 100.0 µM 81% | [5]; [18] 88% | [6]; at 33.0 µM 70% | [6]; [18] 97% | [6]; at 100.0 µM 94% | [7]; at 100.0 µM 83% | [8]; at 100.0 µM 91% | [9]; at 33.0 µM 71% | [9]; at 100.0 µM 94% | [10]; [18] 99% | [11]; at 33.0 µM 70% | [11]; at 100.0 µM 92%
inactive: [12]; at 1.2 µM 2% | [12]; at 3.7 µM 9% | [12]; at 11.0 µM 34% | [12]; at 33.0 µM 52% | [13]; at 1.2 µM 4% | [13]; at 3.7 µM 25% | [13]; at 11.0 µM 52% | [13]; at 33.0 µM 68% | [14]; at 1.2 µM 4% | [14]; at 3.7 µM 10% | [14]; at 11.0 µM 22% | [14]; at 33.0 µM 54% | [15]; at 1.2 µM 3% | [15]; at 3.7 µM 5% | [15]; [17] 14% | [15]; at 11.0 µM 22% | [15]; at 33.0 µM 40% | [15]; at 50.0 µM 52.9% | [1]; at 1.2 µM 0% | [1]; at 3.7 µM 1% | [1]; [17] 11% | [1]; at 11.0 µM 24% | [1]; at 33.0 µM 53% | [1]; at 50.0 µM 9.5% | [2]; at 1.2 µM -1% | [2]; at 3.7 µM -4% | [2]; at 11.0 µM 3% | [2]; at 33.0 µM 21% | [2]; at 100.0 µM 58% | [3]; [17] 14% | [3]; at 50.0 µM 14.9% | [4]; at 1.2 µM -7% | [4]; at 3.7 µM -1% | [4]; at 11.0 µM 27% | [4]; at 33.0 µM 51% | [5]; [17] 20% | [5]; at 50.0 µM 55.5% | [6]; at 1.2 µM -3% | [6]; at 3.7 µM 0% | [6]; [17] -14% | [6]; at 11.0 µM 34% | [6]; at 50.0 µM 52% | [7]; at 1.2 µM 1% | [7]; at 3.7 µM 10% | [7]; at 11.0 µM 28% | [7]; at 33.0 µM 42% | [8]; at 1.2 µM 3% | [8]; at 3.7 µM 5% | [8]; at 11.0 µM 21% | [8]; at 33.0 µM 46% | [9]; at 1.2 µM 0% | [9]; at 3.7 µM 13% | [9]; at 11.0 µM 41% | [10]; [17] 63% | [10]; at 50.0 µM 62.9% | [11]; at 1.2 µM 2% | [11]; at 3.7 µM 8% | [11]; at 11.0 µM 46%

CN1CCN(c2ccc3nc(-c4ccc5nc(-c6ccc(O)cc6)[nH]c5c4)[nH]c3c2)CC1
inactive: [16]; at 1.2 µM 8% | [16]; at 3.7 µM -1% | [16]; at 33.0 µM 38% | [12]; at 1.2 µM 3% | [12]; at 3.7 µM 5% | [13]; at 1.2 µM -7% | [13]; at 3.7 µM -12% | [15]; at 1.2 µM 6% | [15]; at 3.7 µM 13% | [1]; at 1.2 µM -4% | [1]; at 3.7 µM -17% | [1]; [17] 63% | [2]; at 1.2 µM -16% | [2]; at 3.7 µM -16% | [3]; [17] 43% | [4]; at 1.2 µM 9% | [4]; at 3.7 µM 6% | [5]; [17] 45% | [6]; at 1.2 µM -10% | [6]; at 3.7 µM -1% | [7]; at 1.2 µM -17% | [7]; at 3.7 µM -27% | [8]; at 1.2 µM -10% | [8]; at 3.7 µM -15% | [9]; at 1.2 µM -5% | [9]; at 3.7 µM 2% | [11]; at 1.2 µM -12% | [11]; at 3.7 µM -29%
active: [16]; at 11.0 µM 98% | [16]; at 100.0 µM 98% | [12]; at 11.0 µM 98% | [12]; at 33.0 µM 98% | [12]; at 100.0 µM 97% | [13]; at 11.0 µM 83% | [13]; at 33.0 µM 97% | [13]; at 100.0 µM 97% | [15]; [17] 88% | [15]; at 11.0 µM 98% | [15]; at 33.0 µM 98% | [15]; [18] 99% | [15]; at 50.0 µM 99% | [15]; at 100.0 µM 98% | [1]; at 11.0 µM 97% | [1]; at 33.0 µM 97% | [1]; [18] 99% | [1]; at 50.0 µM 99% | [1]; at 100.0 µM 97% | [2]; at 11.0 µM 97% | [2]; at 33.0 µM 97% | [2]; at 100.0 µM 97% | [3]; [18] 99% | [3]; at 50.0 µM 99.2% | [4]; at 11.0 µM 97% | [4]; at 33.0 µM 98% | [4]; at 100.0 µM 98% | [5]; [18] 99% | [5]; at 50.0 µM 97.8% | [6]; [17] 84% | [6]; at 11.0 µM 97% | [6]; at 33.0 µM 98% | [6]; [18] 99% | [6]; at 50.0 µM 99.2% | [6]; at 100.0 µM 97% | [7]; at 11.0 µM 97% | [7]; at 33.0 µM 98% | [7]; at 100.0 µM 98% | [8]; at 11.0 µM 98% | [8]; at 33.0 µM 97% | [8]; at 100.0 µM 97% | [9]; at 11.0 µM 98% | [9]; at 33.0 µM 98% | [9]; at 100.0 µM 97% | [10]; [17] 71% | [10]; [18] 99% | [10]; at 50.0 µM 99.2% | [11]; at 11.0 µM 97% | [11]; at 33.0 µM 97% | [11]; at 100.0 µM 97%
